Assay results taken from PubChem BioAssay (NCI).
About 83,000 compounds went through this panel and 20% of them were active in at least one assay; those are over-represented in the sample as a whole.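 The endpoint reported here, percent growth, reads 100 for growth as untreated, 0 for no net growth and -100 for all cells dead.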 A number with no mark means an inactive call. Active and inactive are the calls of the source. The calls were made as follows: active = growth percent below 10; inactive = the rest.

Experiments:
Experiment in all cases: NCI-60 one-dose screen, 48 h (100 = growth as untreated, 0 = no growth, -100 = all killed)
Settings in all cases: 10 µM unless noted
SK-MEL-2 melanoma = system: SK-MEL-2 melanoma
EKVX NSCLC = system: EKVX NSCLC
SN12C renal = system: SN12C renal
UO-31 renal = system: UO-31 renal
TK-10 renal = system: TK-10 renal
ACHN renal = system: ACHN renal
CAKI-1 renal = system: CAKI-1 renal
A498 renal = system: A498 renal
CCRF-CEM leukemia = system: CCRF-CEM leukemia
SR leukemia = system: SR leukemia
RPMI-8226 leukemia = system: RPMI-8226 leukemia
OVCAR-8 ovarian = system: OVCAR-8 ovarian
OVCAR-5 ovarian = system: OVCAR-5 ovarian
OVCAR-4 ovarian = system: OVCAR-4 ovarian
SK-OV-3 ovarian = system: SK-OV-3 ovarian
IGROV1 ovarian = system: IGROV1 ovarian
OVCAR-3 ovarian = system: OVCAR-3 ovarian
HS 578T breast = system: HS 578T breast
NCI/ADR-RES ovarian = system: NCI/ADR-RES ovarian
MOLT-4 leukemia = system: MOLT-4 leukemia

Structure (SMILES)	growth (SK-MEL-2 melanoma)	growth (EKVX NSCLC)	growth (SN12C renal)	growth (UO-31 renal)	growth (TK-10 renal)	growth (ACHN renal)	growth (CAKI-1 renal)	growth (A498 renal)	growth (CCRF-CEM leukemia)	growth (SR leukemia)	growth (RPMI-8226 leukemia)	growth (OVCAR-8 ovarian)	growth (OVCAR-5 ovarian)	growth (OVCAR-4 ovarian)	growth (SK-OV-3 ovarian)	growth (IGROV1 ovarian)	growth (OVCAR-3 ovarian)	growth (HS 578T breast)	growth (NCI/ADR-RES ovarian)	growth (MOLT-4 leukemia)
COc1ccccc1NCc1cccn1Cc1ccc(F)cc1	106%	98%	97.5%	75.6%	91.3%	93.3%	94%	85.9%	91.8%	100%	95.2%	103%	95.7%	96.9%	116%	88.8%	112%	105%	93.7%	–
Cc1cc(-c2ccc(Cl)cc2)n(Cc2nnc(SCC(=O)Nc3ccc(S(N)(=O)=O)cc3)n2C2CCCCC2)n1	106%	103%	105%	82.3%	106%	104%	99.4%	111%	114%	–	102%	99.2%	107%	109%	106%	104%	–	100%	106%	141%
Cc1ccc(-c2cc3nc(C(Cl)Cl)nc(-c4cccs4)n3n2)cc1	105%	66.3%	85.9%	70.7%	141%	21%	55.6%	84.3%	104%	–	51.9%	77.5%	72.4%	71%	86.4%	61.7%	20.3%	91%	58.3%	98.6%
COC(=O)c1[nH]nc2c1C1(C(=O)c3cccc4cccc1c34)C(C#N)=C(N)O2 (stereo unspecified)	105%	89.9%	100%	73.4%	122%	99.6%	79.7%	82.1%	106%	–	104%	92%	101%	97.5%	85.3%	95.5%	–	86.8%	106%	111%
COc1ccc(NC(=O)CSc2nnc(-c3ccc4nc(-c5ccccc5)[nH]c4c3)o2)cc1	105%	94%	96%	85.7%	121%	102%	101%	98%	91.6%	–	79.1%	101%	101%	100%	108%	92.9%	110%	105%	101%	83.5%
O=C(Nc1ccc(F)c(F)c1)c1cc(-c2ccc(F)cc2F)ccc1O	-11.3% (active)	8.23% (active)	-1.95% (active)	-12.5% (active)	14.2%	2% (active)	-18.8% (active)	-53.2% (active)	15.2%	32.8%	-11.4% (active)	9.13% (active)	12.1%	10%	6.7% (active)	14.9%	7.32% (active)	-0.443% (active)	2.02% (active)	–
Cn1cc(CNc2nc3ccc(OC/C(=C/F)CN)cc3o2)ccc1=O	114%	98.4%	99.8%	93.1%	107%	105%	91%	102%	107%	117%	110%	111%	101%	106%	109%	102%	112%	103%	102%	–
CC1(C)CC[C@]2(CN)CC[C@]3(C)C(=CC[C@@H]4[C@@]5(C)CCCNC(C)(C)[C@@H]5CC[C@]43C)[C@H]2C1	108%	96%	99.5%	89%	111%	109%	93.2%	98%	79.4%	–	81.3%	101%	105%	103%	106%	98.1%	106%	–	105%	82.8%
N/C(=N\C(N)=N\c1nc2ccccc2s1)c1ccncc1Cl	35.3%	52.7%	35.8%	34.6%	129%	37.7%	37.5%	65.3%	10.7%	39.4%	11.6%	49%	61.1%	104%	41.8%	34.2%	–	35.7%	25.2%	–
Cc1cc(C(NC(=O)CCCCCNc2cccc3c2C(=O)N(C2CCC(=O)NC2=O)C3=O)c2ccc3c(c2)OC(F)(F)O3)c(O)c2ncccc12 (stereo unspecified)	62.6%	71.3%	49.9%	77.2%	93.8%	63.5%	50%	95.1%	38.6%	26.2%	34.7%	38.6%	73.2%	73.1%	109%	37.5%	38.3%	37.7%	104%	–
